Compound activity: PubChem, National Center for Advancing Translational Sciences (NCATS)
The list is not random: actives were taken first. Their share in the collection is about 19%.
DT40 TDP1 no CPT – qHTS for Inhibitors of human tyrosyl-DNA phosphodiesterase 1 (TDP1): qHTS in cells in absence of CPT. DT40 Tdp1-/- hTDP1 cells, no CPT, ATP luminescence, 48 h. Potency, µM (highest dose often 46.2 µM), for inactives: at the highest dose activity change, negative = growth inhibition, actives largely listed as inhibitors. hit rate 15% among 420,000; further: potency means the concentration at half of the fitted maximal effect; on the % scale 0 is the no-effect control and ±100 the full control effect; nearly all actives have a fitted effect of over 55% in size
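Growth kinetics read by CellTiter-Glo luminescence after ≥48 hr at 37 °C. Cells: DT40 Tdp1-/- stably carrying human TDP1, 400 per well, compound exposure in the absence of CPT (DMSO vehicle).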
IL1B secr inh – inflammasome signaling inhibition, IL-1 beta readout. hit rate 4.7% among 360,000. activity change, % at 57.5 µM. AID 743279. THP-1 LPS/ATP IL-1B secretion, AlphaLISA, 16 h; hits give low values; in the data active means activity change below about -50%; inconclusive means mostly about -30% to -49%; further: on the % scale 0 is the no-effect control and ±100 the full control effect
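Secreted IL-1B measured by AlphaLISA bead assay after 16 h compound exposure of THP-1 cells; compounds (final up to 57.5 uM) added 1 h before LPS (250 ng/mL) and ATP (1.25 mM) stimulation; lower signal means less secretion.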
HepG2 tox – HepG2 cytotoxicity, counter-screen for TGF-b inhibitors; HepG2 CAGA-GFP viability, ATP luminescence, 18 h; Potency, µM (series often up to 46.1 µM), for the others: at the highest dose activity change, negative = cytotoxicity, usual class: cytotoxic; hit rate 0.76% among 410,000; further: potency means the concentration at half of the fitted maximal effect
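HepG2 CAGA-GFP cells (1000/well, DMEM with 1% FBS) received compound, then TGF-beta at 500 pg/mL final, and were incubated 18 hours at 37 degrees C. Viability was read by CellTiter-Glo luminescence. Media-only wells were set as complete cell-killing and DMSO as no toxicity.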
TDP1 cell CPT – DT40-hTDP1 cell growth loss with CPT. chicken DT40 Tdp1-/-;hTDP1 cells + 20 nM CPT, ATP luminescence, 48 h. Potency, µM (series often up to 46.2 µM), inactives show top-dose activity change, negative = growth inhibition, actives largely listed as inhibitors. hit rate 12% among 420,000. AID 686979; further: potency means the concentration at half of the fitted maximal effect; on the % scale 0 is the no-effect control and ±100 the full control effect; nearly all actives have a fitted effect of over 55% in size
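Cell growth measured by CellTiter-Glo luminescence after a minimum 48 h, 37 C compound exposure with 20 nM CPT in Tdp1-knockout DT40 cells stably expressing hTDP1, seeded 400/well; qHTS titration format.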
S-ASM inh – human S-ASM enzyme inhibition. P17405. placental ASM, HMU-PC fluorogenic substrate, 60 min. Potency, µM (top dose mostly 57.5 µM), without a hit: top-dose activity change, negative = inhibition, actives largely listed as inhibitors. hit rate 0.006% among 340,000. AID 504937; further: potency means the concentration at half of the fitted maximal effect
Target sequence (P17405 47-631 limits assumed): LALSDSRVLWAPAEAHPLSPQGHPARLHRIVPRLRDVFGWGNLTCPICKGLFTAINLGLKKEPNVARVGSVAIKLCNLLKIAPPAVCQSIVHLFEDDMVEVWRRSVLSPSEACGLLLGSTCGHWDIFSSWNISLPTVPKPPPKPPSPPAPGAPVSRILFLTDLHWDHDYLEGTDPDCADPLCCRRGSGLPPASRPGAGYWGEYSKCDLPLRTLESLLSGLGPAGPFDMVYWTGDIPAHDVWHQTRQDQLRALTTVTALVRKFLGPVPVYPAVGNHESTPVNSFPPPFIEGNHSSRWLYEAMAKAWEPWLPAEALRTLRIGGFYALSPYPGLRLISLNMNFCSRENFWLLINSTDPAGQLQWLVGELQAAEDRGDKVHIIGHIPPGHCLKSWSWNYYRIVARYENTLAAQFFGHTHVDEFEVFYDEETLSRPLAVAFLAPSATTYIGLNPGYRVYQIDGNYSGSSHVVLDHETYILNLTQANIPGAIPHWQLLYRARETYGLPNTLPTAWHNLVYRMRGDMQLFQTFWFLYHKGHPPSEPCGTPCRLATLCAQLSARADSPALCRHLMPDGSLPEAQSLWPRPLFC
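Fluorogenic HMU-PC substrate (9 uM final) is turned over by placental ASM in 60 min at 37 C after a 10 min compound preincubation. Reaction ended by alkaline stop (pH 10), with fluorescence read at 386/447 nm.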
TGFb SMAD3 inh – blocks TGF-b signaling; hit rate 1.2% among 410,000; AID 588855; Potency, µM (titrated, usually from 46.1 µM), inactives show at the highest dose activity, negative = inhibition, hits mostly inhibitors; HepG2 CAGA-GFP TGF-b/SMAD3 reporter, GFP fluorescence, 18 h; TGF-beta stimulated, 500 pg/mL final; further: potency means the concentration at half of the fitted maximal effect; on the % scale 0 is the no-effect control and ±100 the full control effect; nearly all actives have a fitted effect of over 65% in size
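TGF-beta reporter screen: HEPG2 CAGA-GFP, 1% FBS, 500 pg/mL TGF-beta final, 18 h; per-cell GFP summed per well; curves fitted and categorized by class.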
* marks the source's active call; other numbers are inactive results; [ ] = remark or other dose. Unless noted, the call rests on the fitted dose curve; in most records, active means well fitted curve in the direction sought with a large enough effect; inconclusive means small, poorly fitted or top-dose-only effect, or another doubt; inactive means no such curve, though single readings can be large; an effect the other way counts as inactive or inconclusive.

For O=C(O)c1cc(-c2ccc(/C=N/NC(=S)Nc3ccccc3)o2)ccc1Cl the results were DT40 TDP1 no CPT -18%, IL1B secr inh 30, HepG2 tox -12%, TDP1 cell CPT -5%, S-ASM inh 46% and TGFb SMAD3 inh -10%.
Cc1nn(CC(=O)c2ccc(Cl)s2)c(C)c1[N+](=O)[O-] was read as DT40 TDP1 no CPT -9%, IL1B secr inh -4, HepG2 tox -2%, TDP1 cell CPT 15%, S-ASM inh -1% and TGFb SMAD3 inh 1%.
CCN(CC)C(=O)c1cccc(-c2csc(C(C)(NC(C)=O)c3ccccc3)n2)c1 (stereo not drawn) was read as DT40 TDP1 no CPT inconclusive, IL1B secr inh -5, HepG2 tox -13%, TDP1 cell CPT inconclusive and TGFb SMAD3 inh -2%.
`CCN1CCCc2cc(CN(CCN3CCOCC3)C(=S)Nc3ccc(OC)cc3)ccc21` gave DT40 TDP1 no CPT -15%, IL1B secr inh -10, HepG2 tox -9%, TDP1 cell CPT -17%, S-ASM inh 0% and TGFb SMAD3 inh -6%.
For Cc1cnc(C)c(-c2cccc3c2OC(CNC(=O)/C=C/c2ccncc2)C3)n1 (stereo not drawn) the results were DT40 TDP1 no CPT inconclusive and TDP1 cell CPT -6%[9.04 µM].
For O=C(Nc1ccc(Cl)c(Cl)c1)Nc1nc(-c2ccccc2)cs1 the results were DT40 TDP1 no CPT 13µM*, IL1B secr inh -18, HepG2 tox -41%, TDP1 cell CPT 12µM*, S-ASM inh -1% and TGFb SMAD3 inh inconclusive.
CN(C)S(=O)(=O)Nc1cccc(NC(=O)CC23CC4CC(CC(C4)C2)C3)c1 was read as DT40 TDP1 no CPT -24%, IL1B secr inh -73*, HepG2 tox -9%, TDP1 cell CPT -26%, S-ASM inh -1% and TGFb SMAD3 inh -11%.
COc1ccc(-c2noc(CCCC(=O)N3CCOCC3)n2)cc1 was read as DT40 TDP1 no CPT inconclusive, IL1B secr inh 10, HepG2 tox 12%, TDP1 cell CPT inconclusive, S-ASM inh 2% and TGFb SMAD3 inh 0%.
Screening NC(=O)CSC1=N/C(=C\c2ccco2)C(=O)N1c1ccc(OC(F)F)cc1 returned DT40 TDP1 no CPT 13µM*, IL1B secr inh -9, HepG2 tox 50%, TDP1 cell CPT inconclusive, S-ASM inh 0% and TGFb SMAD3 inh 11%.
Cc1ccc(-c2nnc(N3CCN(C(=O)c4ccco4)CC3)c3ccccc23)cc1 was read as DT40 TDP1 no CPT inconclusive, IL1B secr inh -63*, HepG2 tox -24%, TDP1 cell CPT 21µM*, S-ASM inh -2% and TGFb SMAD3 inh -16%.
Screening COc1ccc(N(C)C(=O)c2cn(CC(C)C)c(=O)c3cc(OC)c(OC)cc23)c(OC)c1 returned DT40 TDP1 no CPT -26%, IL1B secr inh -28, HepG2 tox 7.1µM*, TDP1 cell CPT inconclusive, S-ASM inh 0% and TGFb SMAD3 inh 0%.
COc1cc(NC(=O)N2CCC(CN3CCOCC3)CC2)cc(OC)c1OC was read as DT40 TDP1 no CPT -14%, HepG2 tox 10%, TDP1 cell CPT -20% and TGFb SMAD3 inh 16%.
`O=C1CC(Sc2ccc(Cl)cc2)C(=O)N1Cc1ccncc1` (stereo not drawn) gave DT40 TDP1 no CPT 18µM*, IL1B secr inh -3, HepG2 tox -2%, TDP1 cell CPT 23µM*, S-ASM inh 1% and TGFb SMAD3 inh -17%.
`Cc1nc(C(=O)Nc2cc(Cl)ccc2Cl)nn1-c1cc(OC(C)C)c(Cl)cc1Cl` gave DT40 TDP1 no CPT 12µM*, IL1B secr inh 12, HepG2 tox 6%, TDP1 cell CPT 16µM*, S-ASM inh -16% and TGFb SMAD3 inh 12%.
Screening Cc1oc(-c2cccc(NC(=O)c3ccccn3)c2)nc1CNC(=O)c1cc(F)c(F)cc1F returned DT40 TDP1 no CPT -14% and TDP1 cell CPT -10%[9.04 µM].
COc1ccccc1/C=C/C(=O)c1c2c(c(C)[nH]c1=O)CCCC2 was read as DT40 TDP1 no CPT inconclusive, IL1B secr inh -101*, HepG2 tox 6%, TDP1 cell CPT inconclusive, S-ASM inh -1% and TGFb SMAD3 inh -22%.
For COc1cc(C(=O)OCC(=O)N(CC(C)C)C2CCS(=O)(=O)C2)cc(OC)c1C (stereo not drawn) the results were DT40 TDP1 no CPT 0%, IL1B secr inh 33, HepG2 tox -2%, TDP1 cell CPT -8%, S-ASM inh 0% and TGFb SMAD3 inh -7%.
For Cc1ccc(S(=O)(=O)CC2CSc3nc(N)cc(=O)n32)cc1 (stereo not drawn) the results were DT40 TDP1 no CPT -9%, IL1B secr inh -26, HepG2 tox 5%, TDP1 cell CPT -2%, S-ASM inh 3% and TGFb SMAD3 inh 0%.
COc1cccc(CNC(=O)c2c(OC)cc(=O)n3c2CCN(C(=O)c2cc(F)cc(F)c2)CC3)c1 was read as DT40 TDP1 no CPT -14% and TDP1 cell CPT -7%.
For COC(=O)Nc1nc2ccc(C(=O)c3ccccc3)cc2[nH]1 the results were DT40 TDP1 no CPT 0.25µM* and TDP1 cell CPT 0.36µM*.
`COc1ccc2[nH]c(C(=O)N3CCCN(Cc4ccc(F)cc4)CC3)cc2c1` gave DT40 TDP1 no CPT inconclusive, IL1B secr inh -78*, HepG2 tox -20%, TDP1 cell CPT inconclusive, S-ASM inh -2% and TGFb SMAD3 inh 0%.
For CC(C)c1cnc2c(c1SCC(=O)Nc1cccc(F)c1)c(=O)n(C)c(=O)n2C the results were DT40 TDP1 no CPT 15µM*, HepG2 tox -34%, TDP1 cell CPT inconclusive and TGFb SMAD3 inh inconclusive.
For CCOc1ccc(CCN2C(=O)C(=O)N([C@@H](Cc3ccccc3)CN3CCC[C@@H]3CN3C(=O)C(=O)NC[C@@H]3Cc3ccc(O)cc3)C[C@@H]2Cc2ccccc2)cc1 the results were DT40 TDP1 no CPT 11%, IL1B secr inh 3, HepG2 tox -2%, TDP1 cell CPT -5% and TGFb SMAD3 inh -3%.
Screening CCCS(=O)(=O)c1c(S(=O)(=O)CCC)c2c(N)cccn2c1C(=O)c1ccc(OC)cc1 returned DT40 TDP1 no CPT -18%, IL1B secr inh -16, HepG2 tox -5%, TDP1 cell CPT -23%, S-ASM inh 0% and TGFb SMAD3 inh 10%.
COc1ccc(NC2CCCN(C(=O)C3=NNC(=O)CC3)C2)cc1 (stereo not drawn) was read as DT40 TDP1 no CPT -9%, IL1B secr inh 22, HepG2 tox 40%, TDP1 cell CPT -13% and TGFb SMAD3 inh 5%.
